Compound activity from PubChem BioAssay.
In the library only some 4% were active in any assay of this set; here they are far more common.
Peg3 prom inh: reduces Peg3 promoter-driven luciferase expression in HeLa | HeLa PEG-Prom luciferase reporter, luminescence, overnight | inhibition, % at 20 µM | actives 1.7% (n = 360,000);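 active = inhibition of at least 50% at 20 µM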
TRPM1 prom inh: MITF TRPM1 promoter inhibition in SK-MEL-5 cells | SK-MEL-5 TRPM1 promoter luciferase, 24 h | inhibition, % at 12.5 µM | actives 0.83% (n = 330,000) | AID 488899;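 active = mean inhibition across replicates of 60% or more, whatever share of single replicates reaches that level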
EBV LMP1 NFkB: Epstein-Barr LMP1 NF-kappaB reporter inhibition; LMP1-induced NF-kappaB luciferase reporter cells, luminescence; inhibition, % at 12.5 µM; actives 0.69% (n = 350,000); in the data active = inhibition above about 41%;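 also: 0% = neutral control wells and 100% = reference inhibitor control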
TROY signal inh: TROY signaling inhibition; Q293 LMP1-TROYcd NF-kB luciferase reporter, 4 h; inhibition, % at 10 µM; actives 0.98% (n = 360,000); AID 1347056;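 active = compounds whose plate-normalised and pattern-corrected inhibition of the luciferase reporter signal at the single screening dose is 50% or more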
TWEAK-Fn14 inh: inhibitors of TWEAK-Fn14 interaction signaling. TWEAK-stimulated Fn14 reporter cells, luciferase luminescence, 8 h. inhibition, % at 10 µM. actives 2% (n = 360,000). AID 1159606; in the data active = inhibition above about 50%
HIF-2a block: HIF-2a inhibition; 786-0 RCC cells HIF-2a reporter, luciferase luminescence, overnight; inhibition, % at 18.8 µM; actives 0.72% (n = 360,000); AID 624352;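 active = inhibition of the luminescence signal of 40% or more relative to plate controls, in a single-dose primary screen at 18.75 µM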
Starred values were filed as active, the others as inactive; . = not tested or not shown.

SMILES | Peg3 prom inh | TRPM1 prom inh | EBV LMP1 NFkB | TROY signal inh | TWEAK-Fn14 inh | HIF-2a block
COC(=O)c1c(N2C(=O)[C@H]3[C@@H](C2=O)[C@]2(C(=O)Nc4c(C)cccc42)N2CCC[C@@H]32)sc(C)c1C | 55.6* | 13.5 | 3.3 | 9.0 | -2.8 | 25.4
CCC(=O)NC(c1cc(Cl)c2cccnc2c1O)C(C)C (stereo not given) | 35.1 | 38.4 | 47.2* | -13.0 | 12.1 | 15.7
O=C(CN1C(=O)C2C3C=CC(C3)C2C1=O)NCCC1=CCCCC1 (stereo not given) | -38.0 | -3.1 | 76.2* | -22.6 | -2.2 | -42.0
Cc1sc(NC(=O)c2ccco2)c(C(c2cccnc2)N2CCC(C)CC2)c1C (stereo not given) | 14.9 | 20.7 | 12.0 | 1.2 | 4.6 | 24.0
Cc1nc2ccc(F)cc2cc1C(=O)Nc1ccc(Cl)c(Cl)c1 | 1.2 | 7.1 | 14.0 | -6.6 | 50.6* | 4.2
CC1CCN(S(=O)(=O)c2ccc(NC(=O)Cn3nnc(-c4ccccc4)n3)cc2)CC1 | 25.9 | 8.0 | -2.3 | -17.6 | 20.2 | 18.4
Cc1ccc(Nc2cc(C)nc(NCc3ccccc3)n2)cc1 | 73.3* | 40.8 | 10.6 | 13.0 | 23.4 | -7.3
O=C1c2ccccc2CCC12OC2c1ccncc1 (stereo not given) | 17.1 | . | 7.7 | -4.6 | 0.3 | 26.6
COc1cccc(N2CCN(c3nc(-c4ccccc4C)cc(=O)[nH]3)CC2)c1 | 103.6* | -2.7 | -42.1 | 7.4 | 20.6 | -52.7
COc1ccc(OCC(=O)Nn2c(-c3ccc(OC)cc3)nc3ccccc3c2=O)cc1 | 13.7 | 19.9 | 6.2 | -26.6 | 4.0 | 15.0
CCOC(=O)c1ccc(NC(=O)COc2cc3oc(=O)c(CC(C)O)c(C)c3cc2Cl)cc1 (stereo not given) | 10.1 | -14.8 | 2.2 | 17.6 | 6.0 | 15.1
Cc1cc(C)c2[nH]c(=O)c(CN(Cc3cccs3)C(=S)NCc3ccco3)cc2c1 | 41.4 | 2.9 | 16.1 | 39.1 | 63.9* | 24.0
CC(C)N(C(=O)[C@H]1C[C@H](CC(=O)NCc2cccc(C(F)(F)F)c2)C(=O)N2CCc3c([nH]c4ccc(Cl)cc34)[C@]12C)C(C)C | 59.1* | 27.7 | 10.5 | 30.6 | 47.6 | -16.2
COc1ccc(N2CCN(Cc3cc(=O)oc4cc(-c5ccccc5)c(O)cc34)CC2)cc1 | 69.6* | 50.2 | -52.5 | 7.2 | -31.2 | 7.7
COc1c(Cl)cc(Br)c(OC)c1C(=O)NC(=O)Nc1nc(C)cc(C)n1 | 22.1 | 23.8 | 2.4 | 13.9 | 1.6 | 22.5
CCCCC(=O)NC(c1cccs1)c1cc(Cl)c2cccnc2c1O (stereo not given) | 51.1* | 45.2 | 6.1 | 20.2 | 24.7 | 6.6
COc1ccc2c(c1)C(=O)O[C@@H](c1ccccc1)C[C@@H](O)C(=O)CC2 | . | . | . | -8.0 | -28.1 | 1.3
CCN(CC)S(=O)(=O)c1ccc(/C=C/C(=O)Nc2ccc(Br)cc2F)cc1 | 13.6 | 23.5 | 32.2 | 48.2 | 73.6* | 6.9
Cc1ccc(S(=O)(=O)NCCc2nc3ccccc3[nH]2)cc1 | -8.0 | -0.3 | -10.8 | -13.2 | -3.4 | 6.9
Cn1cc(C(=O)c2ccc(Cl)cc2Cl)cc1C(=O)N/N=C(\N)COc1ccc(Cl)cc1 | 52.6* | 8.1 | -9.9 | 44.4 | -9.9 | 29.5
COc1cc(OC)c(OC)cc1/C=N/Nc1nc2ccccc2[nH]1 | -0.3 | 7.6 | 10.1 | 44.1 | -5.3 | 19.6
COc1cc(NC(=O)c2cccc3c(-c4cccnc4)coc23)cc(OC)c1OC | 98.8* | . | . | 68.4* | 79.8* | -23.8
Cc1cc(C)n(-c2nc(NCCN(C)C)c3c4c(sc3n2)CCCC4)n1 | 103.0* | 66.4* | 2.9 | -26.3 | -51.5 | -66.0
COc1ccc(-c2nc(CN3CCC(C(=O)N4CCOCC4)CC3)c(C)o2)cc1C | -2.9 | 1.3 | 65.8* | 13.0 | -7.1 | -15.2
CC(Sc1ncn[nH]1)C(=O)Nc1cc(C(F)(F)F)ccc1Cl (stereo not given) | 7.2 | -5.7 | 1.2 | 8.0 | 1.9 | 12.7
COc1ccc(NS(=O)(=O)c2cc(NC(=O)CCSc3ccccc3)ccc2OC)cc1 | 0.4 | -7.9 | -9.3 | 8.9 | 57.9* | -63.0
